Each structure is given as a SMILES string. Active and inactive are the calls of the source. The calls were made as follows: active = hit-call score of the fitted dose curve at least 0.9, where 1 is the maximum; inactive = score below 0.9.

Read-out in the assay: Alkaline Phosphatase, Placental (ALPP) gene, ALPP (gene 250)
In words: LTEA_HepaRG_ALPP: Life Technologies and Expression Analysis (LTEA) Assay for Alkaline Phosphatase, Placental (ALPP) gene using HepaRG (AID 2283468).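 As to AC50: ALPP transcript by TaqMan qRT-PCR normalized to ACTB GAPDH and POLR2A.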 Particulars: mRNA level, 48 h; actives raise or lower the signal. Here is the method: LTEA_HepaRG is a cell based, multiplexed-readout assay that uses HepaRG, a human liver cell line, with measurements taken at 48 hours after chemical dosing on a 96-well plate.LTEA_HepaRG_ALPP is one of 102 assay component(s) measured in the LTEA HepaRG cell culture assay. It is a marker of Cell proliferation, survival, death.Data from the assay component LTEA_HepaRG_ALPP was analyzed into 1 endpoint. This assay endpoint, LTEA_HepaRG_ALPP, was analyzed with bidirectional fitting relative to DMSO as the negative control and baseline of activity. Using a type of inducible reporter, measures of mRNA induction for gain or loss-of-signal activity can be used to understand regulation of transcription factor activity. To generalize the intended target to other relatable targets, this assay endpoint is annotated to the phosphatase intended target family, where the subfamily is Cell proliferation, survival, death.
A total of 1060 chemcials from the ToxCast library were tested in eight-point concentration-response experiments. Cell culture and cytotoxicity assays were conducted at Thermo Fisher Scientific's Custom Services facility (Madison, WI). A single lot of human HepaRG cells (Thermo Fisher Scientific, Frederick, MD) was used for the cell culture experiments. 96-well format collagen type I coated plates of human HepaRG cells were prepared using established methods. Briefly, cryopreserved HepaRG cells were thawed, plated at a density of approximately 100,000 cells/well in HepaRG Thaw, Plate, and General Purpose media (HPRG770, Thermo Fisher Scientific), and incubated for 48 hours. 0.5% DMSO was selected as vehicle control to balance the requisite need of DMSO in HepaRG cultures to maintain differentiation (for example, baseline metabolism, proportions of hepatocytes vs. cholangiocytes), while enabling further hepatic receptor pathway activation (for example, PXR and CAR) in response to chemical exposure. 48 hours after plating, the culture medium was replaced with HepaRG Serum-Free Incudtion Media. Cells were exposed to each test chemical in duplicate and maintained in CO2 incubators for another 48 hours. Chemical plates were thawed to room temperature and 200x concentrations of treatment groups were prepared. 8-point conentration-reponse curves were made with the highest exposure at 100 uM, followed by half-log dilutions, all in 0.5% DMSO. Each test plate contained variouse controls, induction positive controls (1mM phenobarbital), cytotoxicity positive controls ([…] aflatoxin B1), vehicle controls (0.5% DMSO), and total lysis controls (0.5% DMSO). Cell morphology images were taken using an Essen IncuCyte FLR automated microscope, with six 96-well plates imaged in about 24 minutes. Images were captured and exported and JPEG files. Spent culture media was transfered to black-well plates for the LDH assay, and remaining media was sorted at -80 C for later use. Cells were treated with RLT buffer and frozen until shipped for gene expression analysis. Total RNA was isolated from the cell suspension in 75 uL of Buffer RLT (Qiagen, Germantown, MD 20874) by Quintiles/Expression Analysis (Durham, NC) using a custom isolation procedure. Total RNA from each plate well was transferred to a preamplification plate. Fluidigm's 96.96 Dynamic ArrayTM (Fluidigm, Amsterdam, the Netherlands) technology was used for gene expression analyses by quantitative reverse transcription polymerase chain reaction (qRT-PCR, performed by Quintiles/Expression Analysis, Durham, NC)89. Standard TaqManTM Assays (Applied Biosystems/ThermoFisher Scientific, Foster City, CA) were used to assess the expression of 93 genes selected based on their selectivity and sensitivity to important hepatic receptors known to be modulated by environmental chemicals; importance in human hepatocyte functionality; and hepatotoxicity. […]
Turning to `CC(C)OC(=O)C(C)(C)Oc1ccc(C(=O)c2ccc(Cl)cc2)cc1`, the outcome was inactive.
For `CCCCC(CC)COP(=O)(OCC(CC)CCCC)OCC(CC)CCCC` (stereo not given), the molecule was classed as inactive.
With `O=NO`, the outcome was inactive.
Take `CSc1ccc(Oc2ccc(S(N)(=O)=O)cc2CN(C)C)cc1C`: the half-maximal activity concentration (AC50) (as a rule, the concentration giving half of the maximal activity seen) is 54.5 µM (active).
For the molecule `C/C=C/C=C/C(=O)O`, the result was inactive.
Take `CCCCCCCCCCCCCCOS(=O)(=O)O`: the result was inactive.
With `OCC(CO)n1cnc(-c2ccc(F)cc2)c1-c1ccnc(Oc2ccccc2)n1`, the outcome was inactive.
Regarding `COc1ccc(C(=O)Nc2nc3ccccc3c(NCc3ccccc3)c2C#N)cc1`, the molecule was called inactive.
For the molecule `CN(C)C(=O)NC1(c2ccccc2)CCN(CCC[C@]2(c3ccc(Cl)c(Cl)c3)CCCN(C(=O)c3ccccc3)C2)CC1`, the half-maximal activity concentration (AC50) was 24 µM (active).
Consider `COc1ccc(OC(F)(F)F)cc1CN[C@H]1CCCN[C@H]1c1ccccc1`, for which the result was inactive.
As to `CC1(C)C(=O)NC(=O)N1CO`, the molecule was classed as inactive.
Consider `CN(C)CCCN1c2ccccc2Sc2ccc(Cl)cc21`, for which the half-maximal activity concentration (AC50) is 11.8 µM (active).
For the molecule `Cc1ccc(-c2cc(C(F)(F)F)nn2-c2ccc(S(N)(=O)=O)cc2)cc1`, the outcome was inactive.
As to `Nc1nc(=S)c2[nH]cnc2[nH]1`, the outcome was inactive.
Regarding `NC(=Nc1ccccc1)Nc1ccccc1`, the outcome was inactive.
As to `CC(C)(C)c1ccccc1`, the molecule was called inactive.
Consider `O=Cc1ccccc1C=O`, for which the outcome was inactive.
With `CC(COCC(C)OC(=O)c1ccccc1)OC(=O)c1ccccc1` (stereo not given), the result was inactive.
Regarding `O=C(O)c1cccnc1`, the molecule was called inactive.
For `Cn1cnc2c1c(=O)[nH]c(=O)n2C`, the outcome was inactive.
Consider `CO[C@@H]1COCC[C@@H]1N[C@@H]1CC[C@@](C(=O)N2CCc3ncc(C(F)(F)F)cc3C2)(C(C)C)C1`, for which the result was inactive.
On to `CCCC[C@H]1CN(CC2CCOCC2)C(=O)OC12CCN(C1(C)CCN(C(=O)c3c(C)ncnc3C)CC1)CC2`, for which the outcome was inactive.
In the case of `C=CCc1ccc(OC)c(OC)c1`, the result was inactive.
Turning to `CCCCCCC(CCCCCCCCCCC(=O)OCC(COC(C)=O)OC(C)=O)OC(C)=O` (stereo not given), the call was inactive.
As to `CC(C)COC(=O)CCCCC(=O)OCC(C)C`, the result was inactive.
Still for that read-out and setting: then `O=C(O)CC(O)(CC(=O)O)C(=O)O`, with “inactive”; and `S=c1[nH]c2ccccc2s1`, with “inactive”; and `OCC(O)CO`, with “inactive”.
With `CN(C)CCCN(C)CCCN(C)C`, the result was inactive.
`Cc1cc(Cc2ccc(N)c(C)c2)ccc1N`: the result was inactive.
Take `COC(=O)[C@H]1[C@H]2C[C@@H]3c4[nH]c5cc(OC)ccc5c4CCN3C[C@H]2C[C@@H](OC(=O)c2cc(OC)c(OC)c(OC)c2)[C@@H]1OC`: the concentration at half-maximal activity (AC50) is 25.9 µM (active).
Turning to `Cc1c(C)c2c(c(C)c1O)CCC(C)(COc1ccc(CC3SC(=O)NC3=O)cc1)O2` (stereo not given), the AC50 was 15.8 µM (active).
For `O=C1NC(=O)C(c2ccccc2)(c2ccccc2)N1`, the outcome was inactive.
Same read-out and setting: then `O=C(NS(=O)(=O)/C=C/c1cccs1)c1ccc(F)cc1Br`, with “inactive”.
Regarding `c1ccc2occc2c1`, the molecule was called inactive.
As to `CC1=C(C)S(=O)(=O)CCS1(=O)=O`, the call was inactive.
Regarding `O=C(O)c1[nH]n(-c2ccc(S(=O)(=O)O)cc2)c(=O)c1N=Nc1ccc(S(=O)(=O)O)cc1`, the result was inactive.
`CC(C)NCC(O)c1ccc(O)c(O)c1` (stereo not given): the AC50 is 0.0927 µM (active).
For `C#CC(O)C(CC)CCCC` (stereo not given), the molecule was called inactive.
The same measure, in the same setting: to `O=C1OC(c2ccc(O)cc2)(c2ccc(O)cc2)c2ccccc21` belongs “inactive”.

The values are drawn from PubChem BioAssay (EPA / NIEHS).
